In all, about 33,000 sequences were measured (“E-score (-0.5 to 0.5)”: median about -0.0059, highest 2% from about 0.26 on). For the sample, the highest values were picked, then their nearest neighbours and some sequences at random.
biological target: T1, Cin5 (UniProt P40917); experiment: PBM E-score (8-mer binding enrichment) (E-score (-0.5 to 0.5)); higher = stronger / more preferred TF binding; conditions: protein concentration: 100 nM; construct: GST-full length
T1 sequence: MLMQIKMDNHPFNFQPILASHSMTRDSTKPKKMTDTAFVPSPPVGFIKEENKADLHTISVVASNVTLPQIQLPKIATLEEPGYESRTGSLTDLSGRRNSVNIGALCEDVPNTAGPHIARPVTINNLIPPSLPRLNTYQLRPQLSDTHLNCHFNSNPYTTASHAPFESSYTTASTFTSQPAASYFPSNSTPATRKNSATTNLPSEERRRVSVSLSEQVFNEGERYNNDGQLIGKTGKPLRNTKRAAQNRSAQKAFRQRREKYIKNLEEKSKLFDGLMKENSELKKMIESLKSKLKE
How it was run: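 Detection of bound protein used fluorescent anti-GST, with scans normalised by masliner. The proteins were GST-tagged yeast transcription factors applied at about 100-200 nM to universal all-10-mer Agilent arrays made double-stranded by primer extension. Each ungapped eight-base word, pooled with its reverse complement, was scored with an E-score from the Universal PBM Analysis Suite.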

Sequence | PBM E-score
GAAAAACA | -0.0228
AAAACTAA | 0.275
AGACTCCG | -0.121
GAATATTA | 0.274
GTTATTCA | 0.143
GTGATCGA | 0.273
GCTTAATA | 0.207
ATAACGAA | 0.294
CAGACTGG | -0.108
GATACTGA | 0.124
CAGCGGAA | 0.0943
ACCGGGGC | -0.136
CACTGAAA | 0.108
CAATAAGG | -0.0974
CTAGTGAC | -0.0966
CGCGCTGA | 0.104
TATATGAA | 0.129
AGGGTCGA | -0.084
CACATGTG | -0.00999
TAAATATA | 0.261
CTTATTAA | 0.299
ATCATGAT | 0.098
ACAGACAG | 0.195
CACTGTTC | -0.108

Sequence | PBM E-score
AATATTCG | 0.19
GCAATCAA | 0.195
ATTACGAG | 0.299
GGCGGGTA | -0.194
CAGTATTA | 0.294
CTGCTGAA | -0.212
ACATAAAC | 0.263
ATCTATTA | 0.321
CAAGCTGA | 0.233
GAACTCAC | -0.014
CTCGAGAA | -0.0673
GTCATTAA | 0.279
AATTAATA | 0.341
ACATAAGC | 0.437
ACATGATA | 0.187
CCTATTAA | 0.111
GTTTATTA | 0.215
ATTATATA | 0.333
AAACATGG | 0.0681
ATAGGCCG | -0.185
TATATTGA | 0.287
AAATGATG | 0.207
GACGCTTA | -0.059
ATCCGTTA | 0.29

Sequence | PBM E-score
ACAAGACT | -0.039
CACGGCCA | -0.145
ATGCATTC | 0.163
GCGCGAGC | -0.0452
AGCTAGGC | -0.14
ACGTTTCG | -0.0249
AACATACT | 0.0533
AAATACTA | 0.112
GGTAATAC | 0.168
AGGTTAGC | -0.199
ATTTGATA | 0.319
CAATCTTA | 0.0906
CCTAGAGA | -0.119
CATTATCC | 0.276
CACTGGGC | -0.14
CGAAAGAC | 1e-05
ATATTATA | 0.265
AGGATTAT | -0.0477
ATAATTAG | 0.241
GAGTGCGA | -0.11
AAGGAAAT | 0.0752
CGAGCGCA | 0.0288
GTAACGTA | 0.129
CCTTACGA | -0.114

Sequence | PBM E-score
GTACGCAA | -0.0571
AACAGACT | 0.138
AGGAATGA | 0.0586
AAATGTAG | 0.101
CGTAGTCA | -0.015
CAAAGACG | -0.0507
ATTACAAA | 0.306
ACAATCAG | 0.134
AACACTTA | 0.154
AAATGTAC | 0.19
ATACATAC | 0.0724
ATGTCAGC | 0.272
CAACGACC | -0.0159
CATGCTTA | 0.259
AGCGGCTG | -0.125
CAGGTCCC | -0.187
ACATTATC | 0.289
GCTTGCCA | -0.131
AACCCGAC | 0.0291
GCTATTAA | 0.0303
GCGACCGA | 0.0144
ATTACATG | 0.297
TAATATTA | 0.368
ATTATTCG | 0.288

Sequence | PBM E-score
GAATTATA | 0.101
GCATAAAC | 0.115
ATTCCACA | 0.266
AGGCCACG | -0.155
AAGGCCCT | -0.136
ATAAATTC | 0.0845
CGTGTTGA | -0.0277
GCCTAAGC | -0.181
AGCAGTGA | 0.2
CCCTATGC | 0.0135
ACGGAAAT | 0.305
ATAGATAC | 0.224
ATCCAACA | 0.0603
AATTTTTC | 0.057
CTTTTGAC | -0.0394
CAATCTCG | 0.0199
CATTAGTC | 0.0189
GTGGAGGA | -0.0744
CTTGAGCC | -0.241
TGCTGCCA | -0.0641
TGAGGCCA | 0.0508
CCGCGGAG | 0.0845
AATCCGGA | 0.234
GAATGATC | -0.046

Sequence | PBM E-score
GAACGTAA | 0.297
CTCAGGGA | -0.0496
GGCTGTCA | -0.21
ATCTCTCA | 0.216
ACAATAAA | 0.162
CATGGTAA | 0.0768
AGACAATG | -0.00251
CACCAGCG | -0.0689
AGTAATAG | 0.279
ATACCTAA | 0.286
AAACAATG | 0.196
CTATTGTA | 0.13
AAATATAT | 0.295
ACTATCTA | 0.148
AGGTGGTA | 0.0927
CGGGGCAC | -0.242
ATATCAAA | 0.166
TAAAGATA | 0.171
ATTATTCC | 0.273
GTATGATA | 0.275
AAACAATA | 0.287
AATAATAA | 0.305
TGTAAACA | 0.0928
CCCAGGCC | -0.308

Sequence | PBM E-score
TCGTAAGA | -0.00999
ATCCGCGC | -0.0165
CGAGAGCC | -0.163
ACAACATC | 0.0575
AATATTGA | 0.172
GCCTCCGC | -0.203
GCTTACAC | 0.391
CCGTCATC | -0.075
CGCGCTAC | 0.029
CAACGTAA | 0.204
TAATTATA | 0.351
ACAATGTG | 0.0255
CTTTATGC | -0.0141
ATGATATC | 0.167
CGAAATGA | 0.19
ACCGCCAA | -0.0388
CAGATCGG | -0.0356
ATTACTAG | 0.105
AGTATTAC | 0.27
CTCCCCAA | -0.00166
CCCACAGC | -0.192
CAATATCA | 0.108
AACTATAA | 0.195
TAATAAAA | 0.235

Sequence | PBM E-score
GGCCTGGA | -0.317
CTCATTAA | 0.175
AAAAGCTG | -0.148
ATTATGTA | 0.42
ATTAATGC | 0.19
CTATTAAC | 0.115
ATCCGCGG | 0.271
CCTGGACG | -0.179
CAATGTGA | 0.117
AAATATAC | 0.178
ATTAGTAC | 0.173
GATTAGTA | 0.254
CTGCGAGA | -0.332
ATTATGTG | 0.345
TCTTACCA | -0.0191
ATCTGCGA | 0.00217
GGATGGCC | -0.296
CTAAGCCA | -0.074
AATTTATC | 0.27
CGCGCTTA | 0.297
GAAGTGAA | 0.202
TAACCAAA | 0.175
GCAAGGGC | -0.235
CGCGATTC | 0.124

Sequence | PBM E-score
AGTATGTG | 0.14
GCATAGCA | -0.0462
ATAATAAC | 0.206
CCCGCGCG | 0.138
GGCCATAA | 0.0497
CGTCCCAC | -0.0257
ACATAGAG | -0.0918
ACAACCGT | -0.172
CTATTACC | -0.0809
GATAATTA | 0.218
CCCACCCG | 0.293
CGACTGGA | -0.167
TAATGAAA | 0.203
ATCCCTAA | -0.19
ACAACCCG | -0.0389
AATAATGT | 0.273
AATTCGCG | 0.0954
AGATGGAA | 0.167
GCAACATA | 0.0111
AGTAGATC | -0.0135
GTATATAA | 0.222
CTATTAAG | -0.041
GCGCATAA | 0.187
AGATACAT | 0.171

Sequence | PBM E-score
CACGTAAA | -0.0217
AAGTTGCC | -0.0351
ACTGCCAC | -0.012
CTAGTGTC | -0.0545
CTTACTTA | 0.25
AGTATCAC | 0.0484
AGCCTAAA | -0.0722
ATGCGCAC | 0.0881
GTTGTCTA | 0.114
ATCGACAT | 0.0947
CGACATAC | 0.104
ATATAACG | 0.273
GACTACCC | -0.127
GGGAAATA | 0.0795
CCAGCAAG | -0.182
ACATGTAA | 0.168
ATTATACC | 0.187
CTTTAGTA | -0.00776
CCTTACTA | 0.0454
AATTTCCG | 0.18
GGCTCCAA | -0.169
ATTATCTA | 0.315
CTTATGAA | 0.0936
GATAATCA | 0.159

Sequence | PBM E-score
ATTAACAG | 0.0268
ATTTGTTC | 0.307
ATTAACTA | 0.272
ACGATTAG | 0.158
ATCACGTA | 0.269
AGAAGCTG | -0.049
TCGGCAGA | -0.0269
ACCAATAG | -0.123
ATAAGAAT | 0.224
CGGAATCA | 0.27
ATTATTAC | 0.305
ATTGATTC | 0.128
CGTAGGTA | -0.0204
GCATCGGC | -0.125
ATTATAAG | 0.188
CCGGTTGC | 0.00629
ATTAATAG | 0.272
ATATATTC | 0.248
TAAGCGAA | 0.275
CAGACGAC | -0.168
ACCTACGT | 0.0549
GATTCACA | 0.0537
ACCTATAT | 0.269
AAAACTAT | 0.2

Sequence | PBM E-score
AAACAAAA | 0.137
GTAATCGA | 0.275
AGTTCTAC | -0.141
ATACCATG | 0.0359
GGGGCACC | -0.367
ATTATATG | 0.249
GGTCCTAA | -0.143
TTAGCTAA | 0.343
ACGGGCAT | -0.0832
ATAAGCTA | 0.2
CTCTTATC | 0.192
CAAGAACA | -0.0469
AGGCAGAC | -0.247
CAGTCAGC | -0.0612
AACTATAG | 0.051
CCTTGCAC | -0.0869
CCGCGGGA | 0.316
ATCGAGTC | 0.0696
AATAGTAA | 0.27
GTGATAAC | 0.125
CTAAGTAA | 0.0623
AGTATAAA | 0.282

From the supplement of paper PMC3334620
